Only a selection was taken, and hits are over-represented in it overall.
CHX counter = affects cycloheximide protein synthesis inhibition readout, counter-screen. 12% of 300,000 active. max response, %. AID 2314. cell reporter, cycloheximide protein synthesis inhibition counterscreen; in the data active means max response mostly above about 13%, no sharp cut-off; inactive means mostly below about 14%; further: read at 38.3 µM for the half of the compounds with a filed dose
Shiga toxin inh = inhibitors of Shiga toxin in Vero cells. 9.2% of 290,000 active. AID 2315. Vero cells, Shiga toxin protein synthesis inhibition reporter. inhibition, % at 38.7 µM; in the data active means inhibition mostly above about 28%, no sharp cut-off; inactive means mostly below about 43%
Sm TGR inh = blocks Schistosoma mansoni thioredoxin glutathione reductase; 3% of 360,000 active; purified TGR, DTNB reduction, TNB absorbance 405 nm; Q962Y6; Potency, µM (top dose mostly 114 µM), actives largely listed as inhibitors; further: nearly all actives have a fitted effect of over 60% in size
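First, TGR (20 nM dispensed) and NADPH were mixed with compound. Second, a 15 min room-temperature incubation followed. Third, further NADPH and then DTNB were added to start the reaction. Finally, TNB absorbance was monitored kinetically.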
Tb PYK inh = blocks Trypanosoma brucei pyruvate kinase | Q57TT1 | 0.12% of 410,000 active | Potency, µM (top dose mostly 76.8 µM), most hits filed as inhibitors | TbPYK enzyme, Kinase-Glo Plus ATP luminescence, 45 min; further: nearly all actives have a fitted effect of over 50% in size
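In this concentration-response screen, enzyme-free wells defined baseline while DMSO plates tracked drift. Each reaction combined TbPYK, substrate, compound and 130 uM ADP for 45 min at room temperature. Kinase-Glo Plus luminescence gave the signal.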
LmPK inhibitor = inhibitors of Leishmania mexicana pyruvate kinase | Potency, µM (series often up to 57.5 µM), usual class: inhibitors | AID 1721 | Q27686 | 0.37% of 290,000 active | purified LmPK, Kinase-Glo ATP luminescence, 1 h
Target sequence (Q27686 whole entry, looked up): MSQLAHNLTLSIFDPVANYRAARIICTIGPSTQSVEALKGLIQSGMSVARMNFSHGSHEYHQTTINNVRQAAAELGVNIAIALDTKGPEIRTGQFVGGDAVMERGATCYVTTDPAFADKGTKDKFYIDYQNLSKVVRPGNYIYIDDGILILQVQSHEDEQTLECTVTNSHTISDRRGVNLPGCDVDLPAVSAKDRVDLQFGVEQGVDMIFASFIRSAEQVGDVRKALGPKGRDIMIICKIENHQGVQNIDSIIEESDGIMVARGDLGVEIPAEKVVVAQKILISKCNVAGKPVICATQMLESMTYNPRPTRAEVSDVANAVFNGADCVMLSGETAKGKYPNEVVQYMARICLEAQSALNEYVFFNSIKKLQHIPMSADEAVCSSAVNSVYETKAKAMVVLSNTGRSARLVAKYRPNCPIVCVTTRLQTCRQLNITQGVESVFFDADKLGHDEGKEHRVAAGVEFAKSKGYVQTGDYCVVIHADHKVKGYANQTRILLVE
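Kinase-Glo luminescence read after 1 h RT reaction of 0.1 nM LmPK with 0.5 mM PEP and 0.1 mM ADP. Activity scaled between uninhibited and enzyme-free controls.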
FBPA Giardia inh = Giardia lamblia aldolase inhibition; purified Giardia FBPA; Potency, µM (doses to about 59.6 µM), hits mostly inhibitors; A8B2U2; 0.71% of 290,000 active; further: nearly all actives have a fitted effect of over 55% in size
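40 nM FBPA preincubated 10 min at RT with compound (up to 57.5 uM final), then substrate plus GAPDH/TPI/NAD/arsenate coupling and diaphorase/resazurin added. Fluorescence read after 20 min at RT, 525/598 nm.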
A number is an active result; - = inactive; ? = inconclusive; . = no result shown; [ ] = dose if it differs, or a comment. Unless noted, the call rests on the fitted dose curve; in most records, active means well fitted curve in the direction sought with a large enough effect; inconclusive means small, poorly fitted or top-dose-only effect, or another doubt; inactive means no such curve, though single readings can be large; an effect the other way counts as inactive or inconclusive.

SMILES	CHX counter	Shiga toxin inh	Sm TGR inh	Tb PYK inh	LmPK inhibitor	FBPA Giardia inh
O=C(CCC(=O)c1cccs1)NCc1ccccc1Cl	.	.	.	-	.	.
NCC1O[C@@H](OC2C(N)CC(N)C(O)C2O[C@@H]2OC(CO)C(O)C2O)C(N)C(O)C1O (some centres not stated)	.	.	.	.	.	-
COc1ccc(C2c3c(-c4ccccc4)n[nH]c3C(=O)N2c2ccc(C(=O)O)cc2)c(OC)c1 (configuration not stated)	.	.	-	-	.	.
COc1ccccc1C(=O)Nc1ccc2c(c1)nc1n2CCN(C2CCCCC2)C1	-	-	25µM	-	-	-
CCn1c(C(=O)N2CCC(C(=O)N3CCN(c4cc(C)ccc4C)CC3)CC2)cc2sccc21	.	.	-	-	.	.
COc1ccc(-n2nc3c(c2NC(=O)c2ccc(S(=O)(=O)N4CCOCC4)cc2)CS(=O)(=O)C3)cc1	-	-	-	-	-[11.5 µM]	-
CCCOC(=O)CCn1c(=S)oc2ccccc21	39	76	-	-	-	-
CC=Cc1cc(OC)c2c(c1)C(C)C(c1ccc(O)c(OC)c1)O2 (configuration not stated)	.	.	.	-	.	.
CCOCCSc1nc2c(c(-c3cccs3)c1C#N)CC/C2=C/c1cccs1	-	-	45µM	-	-	-
CN(C)c1c([N+](=O)[O-])cc(N2C(=O)C=CC2=O)cc1[N+](=O)[O-]	.	.	.	7.94µM	.	.
CSc1cccc(NC(=O)CN2C(=O)COc3ccc(S(=O)(=O)N4CCC(C)CC4)cc32)c1	.	.	-	-	.	.
COc1ccc(C(=O)N/N=C(\C)c2ccccn2)cc1OC	21.8	41.7	-	-	-	?
COC(=O)C(Cc1ccc(OC(=O)c2ccc(C)cc2)cc1)N1Cc2ccccc2C1=O (configuration not stated)	57	89	-	-	-	-
CCc1ccccc1N1CC(c2nnc(NC(=O)c3ccco3)s2)CC1=O (configuration not stated)	.	.	-	-	.	.
O=C(O)CCN1C(=O)/C(=C/c2ccc(-c3nc4ccccc4s3)o2)SC1=S	-	-	-	-	-	-
CCn1c(COc2ccccc2C(N)=O)nc2ccccc21	-	-	-	-	-	-
COc1cccc(-c2nc(CS(=O)(=O)CC(=O)NCCC(C)C)c(C)o2)c1	-	-	44.7µM	-	-	-
O=C1OCC(CO)(CO)N=C1NNc1cc(Cl)ccc1Cl	-	-	-	-	-	-
COc1ccc2c(CC(=O)Nc3ncc(C)s3)coc2c1	32.9	86.0	-	-	-	-
CC(=O)Nc1cccc(NC(=O)CCNC(=O)c2ccccc2)c1	-	-	-	-	-	-
COc1ccccc1-c1ccc(SCC(=O)NCCc2ccccc2)nn1	-	-	-	-	-	-
CCC(=O)Nc1ccc2c(c1)nc1n2CCN(C2CCCCC2)C1	-	-	?	-	-	-
C=CCNC(=O)c1nn2cccnc2c1Cl	-	-	-	-	-	-
COc1cccc(C=C2Cc3ccccc3C2=O)c1	.	.	.	-	.	.
CCOc1ccc(/C=N/NC(=O)c2nnn(-c3nonc3N)c2CN(C)C2CCCCC2)cc1	-	-	-	-	-	-
SMILES	CHX counter	Shiga toxin inh	Sm TGR inh	Tb PYK inh	LmPK inhibitor	FBPA Giardia inh
COc1ccc(C(=O)c2cccc(C(=O)c3ccc(OC)c(C)c3)c2)cc1C	-	-	-	-	-	-
CSc1ccccc1NC(=O)COc1ccccc1C	26.7	46.9	-	-	-	-
CCC1(C)N=C(c2ccc3c(c2)OCO3)CC(c2ccccc2O)N1 (configuration not stated)	44	66	?	-	10µM	-
O=C(NCCCc1ccccc1)c1ccc(F)cc1	34.5	54.9	-	-	-	-
O=C(NCc1ccccc1)c1ccc(C(=O)NCc2ccccc2)cc1	.	.	.	-	.	.
COc1ccc(Nc2nc(N)nc(C(F)(F)F)n2)c(OC)c1	24.7	-	-	-	-	-
C=CCn1c(COc2ccccc2OC)nc2ccccc21	8.4	-	-	-	-	-
CCc1ccc(NC2=NCCCS2)cc1	15	35	-	-	-	-
NS(=O)(=O)c1ccc(CNC(=S)NCc2ccc(Cl)cc2)cc1	-	-	-	-	-	-
CN(C)CCCNc1cc(N2CCN(C3CCCCC3)CC2)c2noc3c2c1C(=O)c1ccccc1-3	.	.	-	-	.	.
Cc1ccc(Cn2ccc(NC(=O)c3cc(-c4ccccc4)on3)n2)cc1	-	-	-	-	-	-
Nc1c(C(=O)NCC2CCCO2)sc2nc3c(c(-c4ccco4)c12)CC/C3=C\c1ccco1 (configuration not stated)	-	-	17.8µM	-	-	?
CC(=O)C1=C(O)C(=O)N(CCc2c[nH]c3ccccc23)C1c1ccc(C)cc1 (configuration not stated)	-	-	-	-	-	-
COc1ccc2oc(=N)c(C(=O)Nc3ccccc3Cl)cc2c1	38.6	48.6	-	-	-	-
COc1ccc(/C=C2\N=C3CCCCCN3C2=O)cc1OC	-	-	-	-	-	-
COc1ccc2oc(=N)c(C(=O)Nc3ccccc3)cc2c1	38.7	85.3	-	-	-	-
Cc1ccc(NC(=S)Nc2cccc3cnccc23)cc1	26	-	45µM	-	-	?
Cc1ccc(Oc2nc3c(c(=O)n(Cc4ccccc4)c(=O)n3C)n2C)cc1C	.	.	-	-	.	.
COc1cc(OC)c(OC)cc1CN1CCN(Cc2ccc(SC)cc2)CC1	-	-	-	-	-	?
Cn1c(SCC(=O)OC2CCCCC2)nnc1-c1ccco1	15.6	-	-	-	-	-
O=C(/C=C\c1ccc2c(c1)OCO2)NC1CC(=O)N(c2ccc(F)cc2)C1 (configuration not stated)	.	.	-	-	.	.
O=C(NNC(=O)c1cc(-c2cccnc2)nc2ccccc12)Nc1ccc(Cl)cc1	45	-	-	-	-	-
CSCCC(NS(=O)(=O)c1ccc2c(c1)oc(=O)n2C)C(=O)NCc1ccc(Cl)cc1 (configuration not stated)	.	.	-	-	.	.
CN1CC[C@@]2(C)c3cc(O)ccc3N(C)[C@@H]12	.	.	.	-	.	4.5µM
Fc1cccc(F)c1/C=C/c1ccc2ccccc2n1	24.1	53.6	-	?	8.91µM	-
SMILES	CHX counter	Shiga toxin inh	Sm TGR inh	Tb PYK inh	LmPK inhibitor	FBPA Giardia inh
CS(=O)(=O)N1N=C(c2ccco2)CC1c1ccc(Cl)cc1Cl (configuration not stated)	-	-	28.2µM	-	-	-
CN(C)c1ccc(C(=S)N2CCCCC2)cc1	23	37	-	-	-	-
CC(=O)c1c(C)[nH]c(=S)c(C#N)c1-c1ccc(Cl)cc1	-	-	-	?	-	-
COc1ccc(N2C(=S)N(C(=O)c3ccccc3)C(=Nc3ccccc3)C2=Nc2ccccc2)cc1	.	.	.	-	.	.
Cc1nn(Cc2ccccc2)c(C)c1C=C1C(=O)NC(=S)NC1=O	-	-	7.9µM	?	-	-
COc1ccc(C2c3[nH]c4ccccc4c3CCN2C(=O)c2cn3ccccc3n2)c(F)c1 (configuration not stated)	30	53	-	-	-	-
O=C(N/N=C/c1ccc(O)cc1)c1cncc(Br)c1	-	-	-	-	-	-
Cc1cc(Nc2ccc(O)cc2)ccc1N	.	.	2µM	.	.	.
COc1ccc(C(=O)COc2ccc(F)cc2)c(O)c1	28.9	69.1	-	-	-	-
COc1ccc(C2c3[nH]c4ccccc4c3CCN2C(=O)c2cc3ncccn3n2)c(F)c1 (configuration not stated)	-	-	-	-	-	-
